Among the data in PubChem BioAssay AID504710 (Sanford-Burnham Center for Chemical Genomics, 2011) are inhibition values, retold here.

Molecules are shown by their SMILES. Activity calls are given as the source filed them.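 The calls were made as follows: active = inhibition reaching about 16% in any single replicate (limit read from the data); inactive = the rest.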

For the test, the target named is Hexokinase HKDC1 (Homo sapiens) (UniProt Q2TB90). The experiment in a line: compounds lowering human HKDC1 activity – biochemical, single concentration, confirmation (AID 504710). Conditions: recombinant HKDC1, G6PDH/diaphorase/resazurin fluorescence; at 20 µM; hits give high values.
Sequence of Hexokinase HKDC1 (Homo sapiens) (Q2TB90 whole entry, looked up): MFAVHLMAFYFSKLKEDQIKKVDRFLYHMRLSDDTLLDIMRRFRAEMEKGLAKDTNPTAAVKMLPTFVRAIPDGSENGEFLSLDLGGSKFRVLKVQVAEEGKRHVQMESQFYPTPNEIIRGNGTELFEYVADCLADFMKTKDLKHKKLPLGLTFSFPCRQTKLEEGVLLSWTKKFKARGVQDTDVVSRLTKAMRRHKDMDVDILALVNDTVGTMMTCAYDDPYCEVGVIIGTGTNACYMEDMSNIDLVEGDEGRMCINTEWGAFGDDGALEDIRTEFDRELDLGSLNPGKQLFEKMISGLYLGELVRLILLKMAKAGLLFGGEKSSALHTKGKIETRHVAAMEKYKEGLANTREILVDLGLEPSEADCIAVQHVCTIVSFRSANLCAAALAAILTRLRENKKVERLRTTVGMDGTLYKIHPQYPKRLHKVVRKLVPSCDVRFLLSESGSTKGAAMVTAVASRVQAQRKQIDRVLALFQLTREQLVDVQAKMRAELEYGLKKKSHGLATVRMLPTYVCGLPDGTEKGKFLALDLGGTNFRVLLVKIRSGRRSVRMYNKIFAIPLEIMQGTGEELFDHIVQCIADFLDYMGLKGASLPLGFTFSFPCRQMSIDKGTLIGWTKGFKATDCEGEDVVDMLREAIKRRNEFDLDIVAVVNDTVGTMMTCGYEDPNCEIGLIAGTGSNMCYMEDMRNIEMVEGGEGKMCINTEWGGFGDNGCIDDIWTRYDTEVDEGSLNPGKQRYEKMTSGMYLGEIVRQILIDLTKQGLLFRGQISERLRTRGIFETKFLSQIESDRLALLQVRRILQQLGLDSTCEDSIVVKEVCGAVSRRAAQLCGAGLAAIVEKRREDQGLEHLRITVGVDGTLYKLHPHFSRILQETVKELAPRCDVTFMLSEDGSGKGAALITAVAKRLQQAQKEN
What is called inhibition is the drop in the measured response relative to a control, in per cent. With `O=c1c2ccccc2[se]n1-c1ccccc1`, the inhibition is 5.01% (active).

In the case of `CC(=NNC(=S)N1CC2CCC(CC2)C1)c1nccs1`, the inhibition is -42.1% (inactive).

Take `Cc1cc(/C=C2\C(=O)NC(=O)N(c3ccc(Cl)cc3)C2=O)c(C)n1-c1sc2c(c1C#N)CCCC2`: the inhibition is 56.4% (active).

For the molecule `COC(=O)C1CN(C#N)N(c2ccc(Cl)cc2)C12c1ccccc1-c1ccccc12` (stereo not given), the inhibition is 73.6% (active).

With `Nc1c(Br)cc2c3c(cccc13)-c1ccccc1-2`, the inhibition was 51.2% (active).

For the molecule `Cc1ccc2c(C)c3ccc4ccccc4c3c[n+]2c1`, the inhibition was -65.5% (inactive).

Turning to `COc1cc2c(cc1OC)-c1c(OC)c(OC)c(OC)c3ccnc(c13)C2=O`, the inhibition was 57.5% (active).

Take `COC(=O)[C@@H]1[C@@H](C(=O)OC)C2(c3ccccc3-c3ccccc32)N(c2ccc(Cl)cc2)N1C#N`: the inhibition is 43.1% (active).

`COc1ccc(OC)c(N2C(=O)/C(=C/c3ccco3)C(=O)NC2=S)c1`: the inhibition is 77.4% (active).

As for `Cc1ccc(N2C(=O)NC(=O)/C(=C\c3cc(C)n(-c4sc5c(c4C#N)CCCC5)c3C)C2=O)cc1`, the inhibition is 77.3% (active).

Take `Cn1c(=O)c2c(nc(N/N=C/c3c(O)n(C4CCCCC4)c(=S)[nH]c3=O)n2C)n(C)c1=O`: the inhibition is -49.5% (inactive).

With `COC(=O)C[C@]1(C(=O)OC)CN(C#N)N(c2ccc(Cl)cc2)C12c1ccccc1-c1ccccc12`, the inhibition is 62.4% (active).

For the molecule `Cc1cccc(N2C(=O)NC(=O)/C(=C\c3ccc4c(c3)CCCN4Cc3ccccc3)C2=O)c1`, the inhibition was 45.2% (active).

Turning to `CC(=O)OC1C2(CC3N4C(=O)C5(CO)SSC4(CC31O)C(=O)N5C)OC(C)C(C)(C)C2=O` (stereo not given), the inhibition is -77% (inactive).

Consider `COC(=O)C1=C(C(=O)OC)SC2(S1)C(C(=O)OC)=C(C(=O)OC)Sc1c2ssc1=O`, for which the inhibition was -88.9% (inactive).

Turning to `Cc1cccc(N2C(=O)NC(=O)/C(=C\c3cc(C)n(-c4sc5c(c4C#N)CCCC5)c3C)C2=O)c1C`, the inhibition is 54.9% (active).

For the molecule `CC[C@H](C)/C=C(C)/C=C/C1=CC2=C(Cl)C(=O)[C@@](C)(OC(C)=O)C(=O)C2=CO1`, the inhibition is 45.8% (active).

Take `O=C1NC(=S)N(c2ccc(F)cc2)C(=O)/C1=C\c1ccoc1`: the inhibition was 55.2% (active).

For `CCOC(=O)c1c(-n2c(C)cc(C=C3C(=O)NC(=S)NC3=O)c2C)sc2c1CCCC2`, the inhibition was 61% (active).

In the case of `CCN(CC)CCCNC(=O)c1c(O)c2ccccc2n(Cc2ccccc2)c1=O`, the inhibition was -37.1% (inactive).
